Experimental findings from PubChem BioAssay (NCI) are described below.

About 83,000 compounds went through this panel and 20% of them were active in at least one assay; those are over-represented in the sample as a whole.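 Assay: single dose, 48 h. Readout: percent growth (0 = no net growth; negative = cell death). Active: <10.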 Values without a mark were called inactive. Active and inactive are the calls of the source.

Some test systems named below: HCT-15 colon; HT29 colon; SNB-75 CNS; SNB-19 CNS; U251 CNS; PC-3 prostate; SK-MEL-5 melanoma; UACC-62 melanoma; LOX IMVI melanoma; SK-MEL-28 melanoma; SK-MEL-2 melanoma; EKVX NSCLC; SN12C renal; UO-31 renal; TK-10 renal; ACHN renal; CAKI-1 renal; A498 renal; CCRF-CEM leukemia; MOLT-4 leukemia.
Common to all, as to test: NCI-60 one-dose screen, 48 h (100 = growth as untreated, 0 = no growth, -100 = all killed)
Settings in all cases: 10 µM unless noted

On to `N#CC1C(C#N)C2c3ccccc3C=CN2C1C(=O)c1ccc(Br)cc1` (stereo not given), for which the growth in the experiment with HCT-15 colon was 95.9%; with HT29 colon, 86.8%; with SNB-75 CNS it was 90.5%; in the experiment on SNB-19 CNS it was 91.2%; in the experiment with U251 CNS, 100%; in the experiment with PC-3 prostate, 94%. In addition, the growth in the experiment with SK-MEL-5 melanoma is 90.8%; with UACC-62 melanoma it was 98.4%; with LOX IMVI melanoma, 92.2%; in the experiment on SK-MEL-28 melanoma it was 102%; in the experiment on SK-MEL-2 melanoma, 98.3%; in the experiment on EKVX NSCLC it was 93%. Besides, the growth in the experiment with SN12C renal is 88.6%; in the experiment with UO-31 renal it was 99.2%; in the experiment with TK-10 renal it was 111%; in the experiment on ACHN renal, 90.3%; with CAKI-1 renal, 89.8%; with A498 renal, 101%. For the same compound, the growth with CCRF-CEM leukemia is 99.2%; in the experiment with MOLT-4 leukemia, 102%.

Consider `COc1cc(C2=NN(C(C)=O)C(c3cc(OC)c(OC)c(OC)c3)C2)ccc1O` (stereo not given), for which the growth is 4.31% (active) in the experiment with HCT-15 colon; 8.21% (active) in the experiment on HT29 colon; 4.64% (active) in the experiment with SNB-75 CNS; 34.9% in the experiment with SNB-19 CNS; 7.85% (active) with U251 CNS; 13.1% in the experiment on PC-3 prostate. The growth is 6.65% (active) with SK-MEL-5 melanoma; 15.3% in the experiment on UACC-62 melanoma; 34.7% with LOX IMVI melanoma; 68.2% in the experiment on SK-MEL-28 melanoma; 37.9% in the experiment on SK-MEL-2 melanoma; 34.8% with EKVX NSCLC. Moreover, the growth in the experiment with SN12C renal is 34.2%; in the experiment with UO-31 renal, 31.8%; with TK-10 renal, 47.5%; with ACHN renal it was 30.5%; in the experiment on CAKI-1 renal, 46.4%; in the experiment on A498 renal it was -14.4% (active). The growth in the experiment on CCRF-CEM leukemia was -16.5% (active); with MOLT-4 leukemia, 0.196% (active).

For the compound `CN1[C@@H]2CC[C@H]1/C(=C\c1ccccc1)C(=O)/C2=C/c1ccccc1`, the growth in the experiment on HCT-15 colon was 27.9%; with HT29 colon, 10.9%; in the experiment on SNB-75 CNS it was 26.4%; with SNB-19 CNS, 47.1%; in the experiment on U251 CNS it was 16.6%; in the experiment with PC-3 prostate it was 36.8%. Further, the growth with SK-MEL-5 melanoma was 43.9%; in the experiment on UACC-62 melanoma, 26.6%; in the experiment on LOX IMVI melanoma, 19.7%; in the experiment on SK-MEL-28 melanoma it was 70.9%; with SK-MEL-2 melanoma, 60.7%; in the experiment on EKVX NSCLC, 69.4%. Moreover, the growth in the experiment with SN12C renal is 36.8%; in the experiment with UO-31 renal, 55.4%; in the experiment on TK-10 renal it was 74.9%; in the experiment with ACHN renal, 42%; in the experiment on CAKI-1 renal, 41.3%; in the experiment with A498 renal it was 71.7%. The growth was 16.1% with CCRF-CEM leukemia and 14.9% in the experiment on MOLT-4 leukemia.

As for `O=C1c2c(c3c4cccc(F)c4[nH]c3c3ccc4ccccc4c23)C(=O)N1O`, the growth in the experiment on HCT-15 colon was 15.5%; with HT29 colon it was 23.8%; in the experiment with SNB-75 CNS, 68.7%; in the experiment on SNB-19 CNS, 30.2%; with U251 CNS, 26.8%; in the experiment on PC-3 prostate it was 32.5%. Further, the growth was 9.72% (active) with SK-MEL-5 melanoma; 26.9% in the experiment on UACC-62 melanoma; 18.4% in the experiment with LOX IMVI melanoma; 58.5% with SK-MEL-28 melanoma; 51.5% in the experiment with SK-MEL-2 melanoma; 63.8% in the experiment with EKVX NSCLC. Besides, the growth in the experiment on SN12C renal is 41.5%; with UO-31 renal, 30.4%; in the experiment with TK-10 renal, 91.1%; in the experiment with ACHN renal it was 27.8%; in the experiment with CAKI-1 renal, 29.4%; with A498 renal it was 27.2%. In addition, the growth is 7.09% (active) in the experiment on CCRF-CEM leukemia and 3.29% (active) in the experiment on MOLT-4 leukemia.

Turning to `O=C(O)c1ccc2c(c1)C(=O)N(Cc1ccccc1)C2=O`, the growth in the experiment with HCT-15 colon is 99.9%; in the experiment with HT29 colon, 99.9%; with SNB-75 CNS, 94.2%; in the experiment on SNB-19 CNS it was 95.1%; in the experiment on U251 CNS, 92.7%; with PC-3 prostate it was 96.2%. In addition, the growth was 99.7% in the experiment on SK-MEL-5 melanoma; 97.9% in the experiment on UACC-62 melanoma; 95.7% in the experiment with LOX IMVI melanoma; 110% in the experiment with SK-MEL-28 melanoma; 106% in the experiment with SK-MEL-2 melanoma; 99.8% in the experiment on EKVX NSCLC. For the same compound, the growth is 98.2% in the experiment with SN12C renal; 83% with UO-31 renal; 91.1% in the experiment with TK-10 renal; 99.9% in the experiment with ACHN renal; 99.3% in the experiment on CAKI-1 renal; 85.4% with A498 renal. Besides, the growth is 92.6% with CCRF-CEM leukemia and 98.5% in the experiment with MOLT-4 leukemia.

As to `CN1C(N2CCN(S(=O)(=O)c3ccccc3)CC2)=NS(=O)(=O)c2ccccc21`, the growth was 113% with HCT-15 colon; 104% in the experiment on HT29 colon; 53.4% in the experiment with SNB-75 CNS; 104% in the experiment on SNB-19 CNS; 99.7% in the experiment with U251 CNS; 98.9% in the experiment on PC-3 prostate. The growth is 104% in the experiment with SK-MEL-5 melanoma; 94.4% with UACC-62 melanoma; 96% with LOX IMVI melanoma; 103% with SK-MEL-28 melanoma; 56.7% in the experiment on SK-MEL-2 melanoma; 111% in the experiment with EKVX NSCLC. Also, the growth is 90.7% in the experiment with SN12C renal; 72.4% in the experiment on UO-31 renal; 114% with TK-10 renal; 106% with ACHN renal; 104% with CAKI-1 renal; 155% with A498 renal. The results for the growth in the experiment on CCRF-CEM leukemia and with MOLT-4 leukemia were 118% and 178%, respectively.

Consider `CCOC(=O)c1cc(C(=O)c2ccc(Br)cc2)n2ccc(/C=C/c3cc[n+](CC(=O)c4ccc(OC)cc4)cc3)cc12`, for which the growth with HCT-15 colon is 70.7%; in the experiment with HT29 colon, 34.3%; with SNB-75 CNS, 93.7%; with SNB-19 CNS it was 89.1%; in the experiment with U251 CNS, 101%; in the experiment on PC-3 prostate it was 83.8%. Moreover, the growth was 95.3% in the experiment on SK-MEL-5 melanoma; 92.7% in the experiment on UACC-62 melanoma; 81% in the experiment with LOX IMVI melanoma; 106% in the experiment on SK-MEL-28 melanoma; 105% in the experiment with SK-MEL-2 melanoma; 95.3% with EKVX NSCLC. Further, the growth in the experiment with SN12C renal is 78%; in the experiment with UO-31 renal it was 77.6%; in the experiment on TK-10 renal, 116%; in the experiment with ACHN renal, 93.6%; in the experiment with CAKI-1 renal it was 93.2%; in the experiment on A498 renal it was 92%. The growth in the experiment with CCRF-CEM leukemia is -23.7% (active); in the experiment with MOLT-4 leukemia, 68.3%.
